# Records with an inconclusive call do not appear. Unmarked numbers belong to inactive results. Calls follow the shape of the dose curve; as a rule, active = well fitted curve in the direction sought with a large enough effect; inconclusive = small, poorly fitted or top-dose-only effect, or effect the other way, or another doubt; inactive = no such curve, though single readings can be large or run the other way.
# Molecular target: Pyruvate kinase PKLR (Homo sapiens) (UniProt P30613)
# Experiment: Secondary LDH Assay for Activators of Human Liver Pyruvate Kinase: for Probe SAR;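 also: 0% = uninhibited enzyme rate and 100% = full activation by fructose bisphosphate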
# Conditions: purified hPK-L, LDH-coupled NADH fluorescence kinetic; series mostly up to 58.2 µM; activity change, positive = activation: at the top concentration
# Procedure, shortened: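 Purified hPK-L (10 nM) coupled to LDH (1 uM) in pH 8.0 Tris with 0.1 mM PEP, 4 mM ADP, 0.2 mM NADH. Initial rates from kinetic NADH fluorescence depletion over 3–6 min, normalised to uninhibited and fructose-bis-phosphate EC100 activation.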
# Chain of Pyruvate kinase PKLR (Homo sapiens) (P30613 whole entry, looked up): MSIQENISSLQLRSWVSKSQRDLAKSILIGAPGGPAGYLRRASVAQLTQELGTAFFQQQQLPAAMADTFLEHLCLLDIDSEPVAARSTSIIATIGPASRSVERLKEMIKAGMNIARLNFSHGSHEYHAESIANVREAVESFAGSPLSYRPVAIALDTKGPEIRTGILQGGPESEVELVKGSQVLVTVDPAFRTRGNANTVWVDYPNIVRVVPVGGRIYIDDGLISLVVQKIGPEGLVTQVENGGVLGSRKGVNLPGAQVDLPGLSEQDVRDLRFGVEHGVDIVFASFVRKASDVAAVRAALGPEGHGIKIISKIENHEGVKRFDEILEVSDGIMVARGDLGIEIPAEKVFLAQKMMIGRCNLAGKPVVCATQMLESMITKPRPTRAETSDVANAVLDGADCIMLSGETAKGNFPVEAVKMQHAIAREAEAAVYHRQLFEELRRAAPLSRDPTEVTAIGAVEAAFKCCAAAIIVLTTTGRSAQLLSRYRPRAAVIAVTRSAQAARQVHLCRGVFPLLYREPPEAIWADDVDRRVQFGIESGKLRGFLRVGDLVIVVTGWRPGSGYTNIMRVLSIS
row,SMILES,"activity change, positive = activation"
1,Cc1ccc(NS(=O)(=O)c2cc3c(cc2C)NC(=O)CO3)cc1C,10.9%
2,Cc1ccc(NS(=O)(=O)c2cc3c(cc2Cl)NC(=O)C3)cc1C,-9.33%
3,Cc1ccc(NS(=O)(=O)c2cc3c(cc2-c2ccsc2)NC(=O)CO3)cc1C,9.06%
4,O=C1c2ccccc2C(=O)N1c1cccc2cccnc12,-5.42%
5,CC(=O)N1CCCc2cc(S(=O)(=O)Nc3ccc(C)c(C)c3)ccc21,-4.77%
6,Cc1ccc(NS(=O)(=O)c2cc3c(cc2-c2cn[nH]c2)NC(=O)CO3)cc1C,8.73%
7,O=C1NS(=O)(=O)c2ccccc21,-2.32%
8,COc1ccccc1OC1=NS(=O)(=O)c2ccccc21,-2.18%
9,Cc1ccc(NS(=O)(=O)c2ccc3c(c2)n(C)c(=O)n3C)cc1C,-11%
10,O=C1c2ccccc2C(=O)N1c1cccc2ncccc12,-11.6%
11,Cc1ccc(NS(=O)(=O)c2cc3c(cc2-c2ccco2)NC(=O)CO3)cc1C,20.6%
12,Cc1ccn2c(NC3CCCCC3)c(-c3ccc(C)o3)nc2c1,-7.6%
13,Cc1ccc(N(C)S(=O)(=O)c2ccc3c(c2)CCC(=O)N3)cc1C,7.04%
14,Cc1ccc(NS(=O)(=O)c2ccc3c(c2)CCC(=O)N3)cc1F,-11.2%
15,CC(=O)Nc1cccc(S(=O)(=O)Nc2ccc(C)c(C)c2)c1,-6.88%
16,O=C1CCc2cc(S(=O)(=O)Nc3cc(F)cc(Cl)c3)c(F)cc2N1,16.2%
17,O=C1c2ccccc2C(=O)N1c1cccnc1,-3.98%
18,O=C1CCc2cc(S(=O)(=O)Nc3ccccc3F)ccc2N1,-1.77%
19,O=C1CCc2cc([S+](=O)([O-])Nc3ccc(N[S+](=O)([O-])c4ccc5c(c4)CCC(=O)N5)cc3)ccc2N1,-16.4%
20,O=C1CCc2cc([S+](=O)([O-])NC3CCOCC3)ccc2N1,-17.9%
21,COc1cccc(NS(=O)(=O)c2ccc3c(c2)CCC(=O)N3)c1,1.38%
22,O=C1CCc2cc(S(=O)(=O)Nc3ccccc3Cl)ccc2N1,-18.1%
23,O=C1CCc2cc(S(=O)(=O)Nc3ccc(F)c(Cl)c3)ccc2N1,-3.62%
24,Cc1ccc(NS(=O)(=O)c2ccc3[nH]c(=O)[nH]c3c2)cc1C,12.7%
25,Cc1nc(-c2ccc(S(=O)(=O)Nc3ccc(C)c(C)c3)s2)cs1,12.5%

# Source: PubChem BioAssay AID2625 (National Center for Advancing Translational Sciences (NCATS), 2010)
